Among the data in PubChem BioAssay AID1490 (National Center for Advancing Translational Sciences (NCATS), 2009) are largest response in the series, negative = inhibition and Potency values, retold here.

“And” between values parts separate entries of the source, which are not always exact repeats. Identical values can stand only once. Among all 310,000 compounds or so, about 11,000 (3.5%) were called active. Inconclusive results (about 4%) are left out. The list comes from a sample in which actives are over-represented; it also holds similar structures and randomly drawn compounds. Unmarked numbers belong to inactive results. Calls come from the whole dose curve; as a rule, active = well fitted inhibition curve with a large enough effect; inconclusive = small, poorly fitted or top-dose-only effect, or another doubt; inactive = no such curve, though single readings can be large or run the other way.
Potency is the fitted concentration of half-maximal effect.

The target of the test is 4'-phosphopantetheinyl transferase ffp (Bacillus subtilis) (UniProt Q9F4F7). In words: qHTS Assay for Inhibitors of Bacillus subtilis Sfp phosphopantetheinyl transferase (PPTase).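 For largest response in the series, negative = inhibition: 0% = enzyme reaction without inhibitor and -100% = no enzyme wells.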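 Note: the enzyme is Sfp with the accession as filed and its product quenches rhodamine fluorescence.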 The settings on record: Biochemical Sfp PPTase activity. Summed up: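 Sfp 15 nM + cpd, 15 min RT; start w/ rhodamine-CoA 5 uM, BHQ-2-YbbR 12.5 uM (final); 50 mM Hepes pH 7.6, 10 mM MgCl2, 0.01% NP-40, 0.01% BSA; read 525/598 nm at 0 and 30 min.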
(In qHTS, concentration-response curves come from the screen itself.)
For `Cn1c(Cc2cccs2)nnc1SCC(=O)Nc1ccccc1`, the largest response in the series, negative = inhibition was 11.4%.
Still for that read-out and setting: as for `COCCN1CCn2c(nc3cc(NS(C)(=O)=O)ccc32)C1`, the figure is 11.6%; as for `COc1ccc(CNC(=O)CSc2n[nH]c(N)n2)cc1OC`, 2.91%; as for `Cc1ccc(C(=O)NCCc2nnc(SCC(=O)Nc3cccc(C(=O)O)c3)n2C)cc1`, 10.4%.
Consider `CCCc1cc(=S)n2c([nH]c3ccccc32)c1C#N`, for which the Potency is 56.2 µM (active).
On the same count and under the same terms, with `Cn1c(CC2Sc3ccccc3NC2=O)nnc1SCC(=O)c1ccc(Cl)cc1` (configuration not stated) the figure was 44.7 µM (active).
As to `COCCNC(=S)N(CCc1c(C)[nH]c2ccc(C)cc12)Cc1cccnc1`, the largest response in the series, negative = inhibition is 5.81%.
As for `Cc1cccc(N=C2NN=C(c3c[nH]c4ccccc34)CS2)c1`, the largest response in the series, negative = inhibition is -49.9%.
Still for that read-out and setting: with `CC(C)NC(=O)COCc1cc(-c2ccc3c(c2)OCO3)on1` the figure was 4.15%; with `Cc1cc(Nc2ccccc2)n(C(=O)c2ccc(N)cc2)n1`, -8.73%.
Take `COC(=O)C(C(=O)OC)C1c2ccccc2C=C(C2CC2)N1C(=O)OC` (configuration not stated): the largest response in the series, negative = inhibition was 22.5% and 27.4%.
Regarding `COc1cccc(C2Nc3cccc4cccc(c34)N2)c1`, the largest response in the series, negative = inhibition is 6.1%.
On the same count and under the same terms, as for `COc1ccc(NC(=O)CSc2nc(SC)ns2)c(OC)c1`, the figure is 8.6%; as for `CCc1ccc2[nH]c(=O)c(Cc3ccccc3)c(O)c2c1`, 0.106%.
For the compound `CC(=O)Nc1ccc(S(=O)(=O)N2CCC(C(=O)N[C@@H](Cc3ccccc3)C(=O)O)CC2)cc1`, the largest response in the series, negative = inhibition was 27.7%.
On the same count and under the same terms, as for `O=C(NC1CCCC1)C(c1ccco1)N(C(=O)c1ccco1)c1ccc(F)cc1` (configuration not stated), the figure is 20.8%; as for `COc1ccc(-c2cc(C(=O)N3CCN(c4ccc(F)cc4)CC3)no2)cc1`, 8.09%; as for `CCOC(=O)C1CN(S(=O)(=O)c2ccc(OC)cc2)c2cc(Cl)ccc2O1` (configuration not stated), 3.4%.
On to `Cc1ccc(Cc2nc(-c3cccc(C)c3)no2)cc1`, for which the largest response in the series, negative = inhibition was 12.9%.
For the compound `c1ccc(COc2nsnc2N2CCOCC2)cc1`, the Potency is 28.2 µM (active).
With `COC(=O)c1cccc(N2C(=O)C3C4C=CC(CC4)C3C2=O)c1` (configuration not stated), the largest response in the series, negative = inhibition is 11.5%.
Still for that read-out and setting: as for `Cc1ccc(N2C(=O)CC(Nc3cccc4ccccc34)C2=O)cc1` (configuration not stated), the figure is 3.72%; as for `c1ccc(-c2ccccc2OCCN2CCCCC2)cc1`, -19%.
On the same count and under the same terms, with `Cc1cc(Cl)ccc1C(=O)C1CCCN(C(=O)c2nonc2C)C1` (configuration not stated) the figure was 1.34%.
For the compound `Cc1ccc(C(=O)O)cc1NC(=O)c1ccc(Cn2nc(C)c(Cl)c2C)o1`, the Potency is 56.2 µM (active).
In the case of `COC(=O)c1[nH]c2ccccc2c1NC(=O)CN1CCCc2ccccc21`, the Potency is 39.8 µM (active).
Take `Cc1cc(SCc2c(F)cccc2Cl)nc(=O)[nH]1`: the largest response in the series, negative = inhibition is 1.28%.
The same measure, in the same setting: as for `COc1ccc(CCNC(=O)NS(=O)(=O)c2ccc(C)cc2)cc1OC`, the figure is 17.5%.
On the same count and under the same terms, with `COc1ccc2c(C)cc3nnnn3c2c1` the figure was 7.5%; with `COc1ccc(N(Cc2cc3cc(OC)ccc3[nH]c2=O)S(C)(=O)=O)cc1`, -8.56%.
Take `COc1ccc2[nH]c(=S)cc(C)c2c1`: the Potency was 39.8 µM (active).
In the case of `CC(C)(C)OC(=O)NCCCC1=CC2=CC(=O)C(C)(OC(=O)c3ccco3)C(=O)C2=CO1` (configuration not stated), the largest response in the series, negative = inhibition was -0.751%.
Consider `Oc1ccc(C2Nc3cccc4cccc(c34)N2)cc1`, for which the Potency was 35.5 µM (active).
As to `O=C(O)CCCC(=O)N1N=C(c2ccco2)CC1c1ccco1` (configuration not stated), the largest response in the series, negative = inhibition is 5.11%.
Same read-out and setting: as for `Cc1cc(C)cc(N(CC(=O)NCCSCc2ccco2)S(C)(=O)=O)c1`, the figure is 9.95%.
Regarding `O=S(=O)(c1ccc(Cl)s1)N1CCC2(CC1)OCCO2`, the largest response in the series, negative = inhibition was 23.5%.
Same read-out and setting: as for `Cc1ccc(OCC(=O)Nc2ccc(N3CCN(C(=O)c4ccco4)CC3)cc2)c(C)c1`, the figure is -9.57%; as for `Cc1onc(-c2ccccc2)c1C(=O)N1CCN(S(=O)(=O)c2ccccc2C(F)(F)F)CC1`, 21.8%; as for `CCCCN(CC)C(=O)C1CCCN(S(=O)(=O)c2cccc3nsnc23)C1` (configuration not stated), 17.1%.
Still for that read-out and setting: with `O=C(NCCc1ccccc1Cl)C1CCC(=O)N(CCCc2ccccc2)C1` (configuration not stated) the figure was -2.68%.
For `COc1cc(C(=O)NC(=S)NCc2ccco2)cc(OC)c1OC`, the Potency was 44.7 µM (active).
On to `CC(C)n1c(O)c(N=Nc2ccccn2)c2ccccc21`, for which the Potency was 50.1 µM (active).
Turning to `Cc1csc(NC(=O)c2ccc(-c3ccc(Cl)cc3Cl)o2)n1`, the largest response in the series, negative = inhibition is 1.33%.
The same measure, in the same setting: as for `CCOc1ccc(S(=O)(=O)N2CCC(C(=O)NCc3ccccn3)CC2)cc1Cl`, the figure is 5.52%.
Same read-out and setting: as for `CCn1c(C)c(C)c2cc(C(=O)N3CCN(c4cccc(C)c4C)CC3)ccc21`, the figure is -24.3%; as for `Cc1onc(C(=O)NN)c1C(=O)N1CCN(C(c2ccccc2)c2ccccc2)CC1`, 1.91%.
Take `CCc1ccc(NC(=O)CS(=O)CC(=O)N2CCN(c3ccccc3F)CC2)cc1` (configuration not stated): the largest response in the series, negative = inhibition was 2.49%.
For the compound `CC(C)C(=O)NCC(c1cccs1)S(=O)(=O)c1ccc(F)cc1` (configuration not stated), the largest response in the series, negative = inhibition is 0.881%.
Still for that read-out and setting: with `O=C(NNC(=S)Nc1ccc(Br)cc1Cl)c1ccco1` the figure was 12.1%.
As to `CCOC(=O)N1CCC(NC(=O)c2ccc3nc(N4CCOCC4)sc3c2)CC1`, the largest response in the series, negative = inhibition is 6.95%.
The same measure, in the same setting: with `CCOC(=O)c1c(-c2ccccc2)csc1NC(=S)NC(=O)c1ccccc1` the figure was -3.92%; with `Cc1ccc(C)c(S(=O)(=O)Nc2cc(C)on2)c1`, 10.8%.
`CC(C)C(=O)N1CC(=O)Nc2ccc(F)cc2C1c1ccc(F)cc1` (configuration not stated): the largest response in the series, negative = inhibition is 17.9%.
The same measure, in the same setting: as for `O=C(c1cnc(Cl)c(Cl)c1)N1CCN(S(=O)(=O)c2ccc(F)cc2)CC1`, the figure is -5.59%.
As to `N=c1n(CCc2ccccc2)c2ccccc2n1Cc1ccccc1F`, the Potency is 50.1 µM (active).
Same read-out and setting: as for `Cc1cc(C)c(NC(=S)N2CCCC2C(=O)O)c(C)c1` (configuration not stated), the figure is 35.5 µM (active).
Consider `CCN(CC)S(=O)(=O)c1cccc(-c2n[nH]c(=S)n2/N=C/c2ccc(C(=O)OC)cc2)c1`, for which the Potency is 50.1 µM (active).
`COc1ccccc1C(=O)Nn1cnnc1`: the largest response in the series, negative = inhibition was 6.61%.
Same read-out and setting: with `Cc1ccc2c(c1)N(S(=O)(=O)c1cc(-c3cc(C)no3)ccc1C)CCO2` the figure was -4.57%; with `Cc1ccc(C(C)(C)C)c(OCCCCN2CCCC2)c1`, -28.7%.
Regarding `COCCNc1ncnc2ccc(-c3cccnc3)cc12`, the largest response in the series, negative = inhibition was 6.73%.
The same measure, in the same setting: as for `CN(C)c1nc(Nc2ccc(Cl)c(Cl)c2)nc(N(C)C)n1`, the figure is 3.3%.
